Data as given in PubChem BioAssay (EPA / NIEHS).
Calls of active or inactive are those of the source. The calls were made as follows: active = hit-call score of the fitted dose curve at least 0.9, where 1 is the maximum; inactive = score below 0.9.

experiment: APR_HepG2_NuclearSize_72hr: Apredica 72-hour HepG2 Assay for Nuclear Size (AID 2282925); settings: high-content imaging, actives raise or lower the signal
Protocol: APR_HepG2_72hr is a cell-based, multiplexed-readout assay that uses HepG2, a human liver cell line, with measurements taken at 72 hours after chemical dosing in a 384-well plate.APR_HepG2_NuclearSize_72hr is one of 10 assay component(s) measured or calculated from the APR_HepG2_72hr assay. It is designed to make measurements of cell phenotype, a form of morphology reporter, as detected with fluorescence intensity signals by HCS Fluorescent Imaging technology.Data from the assay component APR_HepG2_NuclearSize_72hr was analyzed into 1 assay endpoint. This assay endpoint, APR_HepG2_NuclearSize_72hr, was analyzed with bidirectional fitting relative to DMSO as the negative control and baseline of activity. Using a type of morphology reporter, measures of all nuclear dna for gain or loss-of-signal activity can be used to understand the signaling at the nuclear-level. Furthermore, this assay endpoint can be referred to as a primary readout, because this assay has produced multiple assay endpoints where this one serves a signaling function. To generalize the intended target to other relatable targets, this assay endpoint is annotated to the cell morphology intended target family, where the subfamily is organelle conformation.
Cells were treated with dimethyl sulfoxide (DMSO) as a solvent control at a final concentration of 0.5% v/v or with compounds in DMSO with a resulting final DMSO concentration of 0.5% v/v. Compound treatment was done at concentrations of 0.39, 0.78, 1.56, 3.12, 6.24, 12.5, 25, 50, 100, and 200 uM in duplicate on each plate. Cells were treated with compounds for 1, 24, or 72 hr. Carbonyl […] m-chloro-phenylhydrazone (CCCP) and taxol were used as positive controls for mitochondrial function and cytoskeletal stability, respectively; DMSO served as the negative control for this experiment. Cells were fixed by the direct addition of 50 uL formaldehyde in Hank's Balanced Salt Solution (HBSS) to a final concentration of 3.7%. After incubation in the fixation medium for 30 min at room temperature (293-298 K), cells were rinsed twice with HBSS and treated with cell permeabilization buffer (16 uL of 0.5% Triton X-100) for 10 min at room temperature (293-298 K) before labeling. For mitochondrial membrane potential and mitochondrial measurements, pre-fixed cells were incubated with 50 uL of MitoTracker Red CMXRos (Invitrogen) at a concentration of 250 nM for 30 min before fixation. In the remaining cases, post-fixed cells were labeled by incubation with a multiplexed mixture of primary antibodies in HBSS for 60 min at room temperature (293-298 K) to detect immunoreactivity of c-Jun (1:500), phospho-histone H3 (1:100), phospho-histone H2A.x (1:200), p53 (1:400), alpha-tubulin (1:200) and Hoechst 33342 (2 ug/mL). Cells were labeled for multiplexed imaging on two separate plates: a) Hoechst 33342, MitoTracker Red, phospho-histone H3, and alpha-tubulin, and b) Hoechst 33342, phospho-histone H2A.x, and c-Jun. A final rinse with HBSS (50 uL) was performed before analysis. The primary and secondary antibodies for the proteins were phospho-histone H3 (rabbit anti-phospho-histone H3 and FITC-donkey anti-rabbit IgG), phospho-histone H2A.x (mouse anti-phospho-histone H2A.x and FITC-donkey anti-mouse IgG), c-Jun (rabbit anti-phospho-c-Jun and Cy3-donkey anti-rabbit IgG), p53 (sheep anti-p53 and Cy5-donkey anti-sheep IgG), alpha-tubulin (mouse anti-alpha-tubulin and Cy5-donkey anti-mouse IgG). These antibodies are available as the CellCiphr HepG2 assay kit (Millipore).Digital images of each well were captured using a Cellomics ArrayScan VTI (Thermo Scientific Cellomics) (0.8 NA objective, 0.63x optical coupler, and XF-93 filter set) at 20x magnification. The images were acquired using the autofocus feature of the ArrayScan instrument, which entails the following steps. First, the camera focuses on channel 1 (Hoechst 33342), where nuclei are identified. Second, a Z offset of 1 um is used for capturing mitochondria (MitoTracker Red). […]

outcome, inactive:
O=C1CCCCC1, Cc1ccc(-c2cc(C(F)(F)F)nn2-c2ccc(S(N)(=O)=O)cc2)cc1, C=CCCCCCCCCCCCC, CCCCC(CC)CO (stereo not given), CCCCCCC(C=O)=Cc1ccccc1, CCCCCCCCCCCCCCCCO, CCc1nc(N)nc(N)c1-c1ccc(Cl)cc1, O=[Si]=O, CCCCCCCCCC[N+](C)(C)[O-], CCCCC(CC)COP(=O)(OCC(CC)CCCC)OCC(CC)CCCC (stereo not given), C/C=C/c1ccc(OC)cc1, CC(C)(C)c1ccccc1, CCC(C)N(C)C(=O)c1cc2ccccc2c(-c2ccccc2Cl)n1 (stereo not given), O=C(O)CN(CC(=O)O)CC(=O)O, OCC(CO)n1cnc(-c2ccc(F)cc2)c1-c1ccnc(Oc2ccccc2)n1, c1ccc2occc2c1, CCCCOC(=O)CCCCC(=O)OCCCC, Cn1cnc2c1c(=O)[nH]c(=O)n2C, CC(C)NCC(O)c1ccc(O)c(O)c1 (stereo not given), C#CC(O)C(CC)CCCC (stereo not given), Cc1ccc(C(C)(C)C)c(O)c1, O=C1O[C@H]([C@H](O)CO)C(O)=C1O, CCCCCCCC(=O)OC, CCCCCCC(CCCCCCCCCCC(=O)OCC(COC(C)=O)OC(C)=O)OC(C)=O (stereo not given), CCOCCOCCO, O=C1OC(c2ccc(O)cc2)(c2ccc(O)cc2)c2ccccc21, O=C(O)CC(O)(CC(=O)O)C(=O)O, COC(=O)[C@H]1[C@H]2C[C@@H]3c4[nH]c5cc(OC)ccc5c4CCN3C[C@H]2C[C@@H](OC(=O)c2cc(OC)c(OC)c(OC)c2)[C@@H]1OC, CC(C)c1cccc(C(C)C)c1, CCN(CC)CCOc1ccc(C(=C(Cl)c2ccccc2)c2ccccc2)cc1, CSc1ccc(Oc2ccc(S(N)(=O)=O)cc2CN(C)C)cc1C, CC1(C)C(=O)NC(=O)N1CO, N[C@@H](Cc1c[nH]c2ccccc12)C(=O)O, CC1=C(C)S(=O)(=O)CCS1(=O)=O, CCCCc1nc2cccnc2n1Cc1ccc(-c2ccccc2-c2nnn[nH]2)cc1, Nc1nc(=S)c2[nH]cnc2[nH]1, CC(C)OC(=O)C(C)(C)Oc1ccc(C(=O)c2ccc(Cl)cc2)cc1, CC(=O)CC(c1ccccc1)c1c(O)c2ccccc2oc1=O (stereo not given)

AC50, active:
NCCOCCOCCN 3.84 µM, C/C=C/C=C/C(=O)O 60.7 µM
